Dicer processing – inhibitors of Dicer pre-microRNA processing, primary screen, biochemical, cat-ELCCA, chemiluminescence. 47,000 tested, 6% active. Endoribonuclease Dicer (Homo sapiens), Q9UPY3. z-score at 25 µM. cat-ELCCA pre-miR-21 Dicer processing; stronger effect = higher value; in the data active means z-score above about 3, passing the limit was not always enough;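 further: plate controls were vehicle for no effect and no enzyme for full effect; higher signal means more uncleaved substrate so more Dicer inhibition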
Starred values were filed as active, the others as inactive. Shown is part of a subset that was picked to be rich in hits.

SMILES	Dicer processing
O=S(=O)(Cc1ccccc1)c1nc2ccccc2[nH]1	0.84
Oc1ccc(Cl)cc1Sc1cc(Cl)ccc1O	3.2*
CC(c1ccccc1)C1CC(=O)N(Cc2ccco2)C1=O (centres undefined)	1.9
CCOc1ccc(/C=C/c2nc(-c3ccc(Cl)cc3)no2)cc1OCC	3.1*
Cn1ncc2c(O/N=C/c3ccc(Cl)cc3Cl)ncnc21	0.71
CCCCNc1nc2c(c(=O)n(C)c(=O)n2C)n1CC(O)COc1ccccc1 (centres undefined)	-0.53
FC(F)(F)c1cc(-c2cccnc2)nc2c(-c3ccccc3)cnn12	-0.53
Cc1ccc(S(=O)(=O)N(C)CCO)cc1-c1nnc2c3ccccc3c(C)nn12	0.62
COc1cc(C2SCCS2)cc(Br)c1OS(=O)(=O)c1ccc(Cl)cc1	-2.2
CC1=C2CCC(C)CC23C2C(=O)N(Cc4ccc(Cl)cc4)C(=O)C2C1C1C(=O)N(Cc2ccc(Cl)cc2)C(=O)C13 (centres undefined)	0.45
O=C(Nc1ccccc1)Sc1ccccc1Cl	-0.56
Cc1cc(C)cc(Oc2coc3c(CN4CCOCC4)c(O)ccc3c2=O)c1	0.84
CCOC(=O)c1cc(=O)oc2cc(O)ccc12	2.4
c1ccc(-c2nnc3sc(-c4ccco4)nn23)cc1	3*
COc1ccc2c(c1)-c1c(sn(-c3cc(C)ccc3O)c1=S)C(C)(C)N2	1.9
CCOc1ccc2[nH]ccc(=O)c2c1	-0.04
CSc1sc(C(=O)NCc2cccs2)c(-c2ccc(Cl)cc2)c1C#N	-2.7
CC(C)(C)NC(=S)N(N)CCC#N	-0.59
COc1ccc(C2C(C(=O)OCC(C)C)=C(C)NC3=C2C(=O)CC(c2ccccc2)C3)c(OC)c1 (centres undefined)	1.1
CN(C)c1nc(Oc2ccc(=O)n(C)n2)nc(N2CCOCC2)n1	-1
Cc1ccc(NC(=O)CC(CC(=O)O)c2ccccc2)nc1 (centres undefined)	3.7*
Cc1onc(-c2c(Cl)cccc2Cl)c1-c1csc(-c2cnccc2C(F)(F)F)n1	-0.19
CCCOC(=O)Cn1cnc2ccccc2c1=O	-0.21
CCC(C)NC(=O)CN1C(=O)c2ccccc2S1(=O)=O (centres undefined)	0.07
O=C(NC(=S)Nc1c(Cl)cc(Cl)cc1Cl)c1ccccc1	-1.2
SMILES	Dicer processing
COC(=O)c1c(C)oc2cc(Br)c(OCc3ccccc3)cc12	2.4
Cc1ccc(CN2C(=O)C(O)(c3c[nH]c4ccccc34)c3ccccc32)cc1 (centres undefined)	1.8
Cc1ccc(C(=O)/C(=C\N(C)C)c2nnnn2-c2ccccc2)cc1	-2.7
COc1ccc(CCNC(=O)Cc2cc(OC)c(OC)cc2CO)cc1OC	1.3
O=C(O)CCCNS(=O)(=O)c1ccc(Cl)cc1	1.2
Clc1cccc(Nc2nnns2)c1Cl	1.4
O=C(c1cnn2c(C(F)F)cc(-c3ccccc3)nc12)N1CCc2ccccc2C1	-0.17
COc1ccc(-c2nnc(SCCC(=O)O)o2)cc1	-0.26
N#Cc1c(=N)nc2oc3ccccc3c3cc(-c4ccccc4)[nH]c1c23	0.72
CCOC(=O)c1c(NC(=O)CC)sc(C)c1C	0.24
O=c1c2c(nc(NCCCO)n1-c1ccccc1)-c1ccccc1CC21CCCC1	0.32
CC1CC2(CC(C)(c3csc(Nc4ccccc4)n3)OC2=O)C(=O)O1 (centres undefined)	4.9*
O=C1c2ccccc2C(=O)c2c(NCCc3ccc(O)cc3)ccc(NCCc3ccc(O)cc3)c21	-1.4
O=C1SC(Nc2ccc(Br)cc2)C(=O)N1Cc1ccccc1 (centres undefined)	2.5
COC(=O)CN(C#N)c1nc(C)cc(C)n1	6.7*
COc1cc(C(C)=O)ccc1CN1CCOCC1	0.64
O=C(Nc1nc2ccccc2c(=O)s1)c1ccccc1	1
O=C(CC1CCCCCCCCCCC1)N1CCOCC1	1
Cc1cccc(C)c1NC(=O)c1snnc1C	0.06
Cc1ccc(C(=O)CC2(O)C(=O)N(CCc3ccccc3)c3ccc(Cl)cc32)o1 (centres undefined)	5.2*
O=C(Nc1ccncc1[N+](=O)[O-])c1cccs1	3.5*
c1ccc(-c2c(-c3ccccc3)n(Cc3ccco3)c3ncnc(NCc4ccco4)c23)cc1	2.8
COc1ccc(Nc2nc(-c3cccnc3)nc3ccccc23)cc1	-1.2
COc1ccc(-c2coc3cc4oc(=O)c5cc(OC)ccc5c4cc23)cc1	3.8*
CN(CCc1ccccn1)Cc1ccc(F)cc1	-0.8
SMILES	Dicer processing
CCCc1nc2ccccc2n1CC(O)COc1cc(OC)cc(OC)c1 (centres undefined)	-1.4
O=S(=O)(c1sc(Br)cc1Br)N1CCSCC1	1.8
CC(C)(C)c1cc2nc(C(F)(F)F)cc(N/N=C/c3ccccc3)n2n1	0.12
CCC12CN3CC(CC)(CN(C1)C3c1ccc(O)cc1O)C2=O (centres undefined)	0.45
O=C(Nc1ccc(F)c(Cl)c1)c1cc2nc(-c3ccco3)cc(C(F)(F)F)n2n1	-0.06
Cc1csc(NS(=O)(=O)c2ccc(Cl)cc2)c1-c1nc2ccccc2s1	4.2*
CCOC(=O)Cc1nc2ccccc2[nH]1	2.8
COc1ccccc1Nc1nc(Nc2ccccc2OC)nc(N2CCOCC2)n1	0.22
CCOc1cccc(=O)c2c(C)n(-c3ccc(C(=O)O)cc3)c(C)c12	10*
O=C(O)c1cccc2cccc(Sc3cccc4ccccc34)c12	0.88
COc1ccc(OC2C(=O)N(Cc3ccc(F)cc3)C2c2ccc3c(c2)OCO3)cc1 (centres undefined)	3.6*
COc1cc(C2Oc3ccccc3C3CC(c4ccccc4)=NN32)ccc1OC(C)=O (centres undefined)	4.5*
CCc1nc(SCC(=O)c2ccc(O)c(O)c2)n[nH]1	0.01
CC(C)c1nnc(NCC(C)(C)C)s1	-0.25
Cc1cc(C)nc(SCC(=O)n2c(C)c(C)c3ccccc32)n1	1.3
Cc1cc(NC(=S)NC(C)(C)C)ccc1Br	-0.67
COc1ccc2cc(C(=O)/C=C/N(C)C)ccc2c1	-0.67
Cc1cc(C(=O)NNC(=O)C(Cl)(Cl)Cl)nn1-c1c(Cl)cc(Cl)cc1Cl	-0.66
CC1(C)CC(=O)C=C(SCc2cccc(Cl)c2)S1	4.5*
NS(=O)(=O)c1ccc2c(c1)Cc1cc(S(N)(=O)=O)ccc1-2	-1.6
Nc1cccc(-c2nc3cc4sc(-c5cccc(N)c5)nc4cc3s2)c1	0.71
Cc1nc2ccc(Br)cc2c(-c2ccccc2)c1C(=O)O	-0.82

Bioassay records from PubChem BioAssay.
